Reference: PubChem BioAssay (Tox21)
Results filed as inconclusive are left out. Entries that show only a call come without a potency. A structure can be active in one record and inactive in another. The source made the active and inactive calls. Unless noted, calls come from the whole dose curve.

How the values were obtained:
[1] = qHTS assay to identify small molecule antagonists of the sonic hedgehog signaling (Shh) pathway (AID 1259369); note: nearly all actives have a fitted effect of over 45% in size; note: potency is the fitted concentration of half-maximal effect
How it was run: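 For antagonist detection, the reporter line received test compounds together with conditioned medium, incubated 24hr at 37 C, 5% CO2, then luminescence was recorded following 30min room-temperature luciferase reagent incubation.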

[2] = qHTS assay to identify small molecule agonists of the androgen receptor (AR) signaling pathway in the presence of an antagonist - cell viability counter screen (AID 1259379; active = well fitted curve in the direction sought with a large enough effect in the repeat runs; an effect the other way counts as inactive or inconclusive; note: nearly all actives have a fitted effect of over 25% in size; note: potency is the fitted concentration of half-maximal effect)
How it was run: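 Seed MDA-kb2 at 3,000 cells/well; incubate 5 hr, 37C, 0% CO2. Add nilutamide to 3.0uM final, then pin compounds at 15 concentrations. Incubate 16 hr. Add CellTiter-Fluor at 15 hr, read fluorescence after 1 hr.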

[3] = qHTS assay to identify small molecule agonists of the estrogen receptor beta (ER-beta) signaling pathway - cell viability counter screen (AID 1259380; active = well fitted curve in the direction sought with a large enough effect in the repeat runs; an effect the other way counts as inactive or inconclusive; note: nearly all actives have a fitted effect of over 30% in size; note: potency is the fitted concentration of half-maximal effect)
How it was run: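 CellTiter-Glo read, 30 min RT, same wells as bla assay; cells ER-beta-UAS-bla HEK293T; 16 hr compound, 37C; medium 2% charcoal-stripped FBS.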

[4] = target: Androgen receptor (Homo sapiens) (UniProt P10275); test: qHTS assay to identify small molecule agonists of the androgen receptor (AR) signaling pathway in the presence of an antagonist (AID 1259381); note: nearly all actives have a fitted effect of over 15% in size
How it was run: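 Test compounds at 15 concentrations were incubated for 16hr with MDA-kb2 reporter cells in presence of 3.0uM nilutamide (final). Signal: ONE-Glo luciferase luminescence.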

[5] = qHTS assay to identify small molecule antagonists of the estrogen receptor beta (ER-beta) signaling pathway - cell viability counter screen (AID 1259382; active = well fitted curve in the direction sought with a large enough effect in the repeat runs; an effect the other way counts as inactive or inconclusive; note: nearly all actives have a fitted effect of over 55% in size; note: potency is the fitted concentration of half-maximal effect)
How it was run: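 In this multiplexed counter screen, cells were seeded at 2,000 per well in medium with 2% charcoal-stripped FBS and incubated 6 hr before compound and 1nM final E2 were added. Sixteen hours later, ATP-based luminescence reported viability.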

[6] = target: Estrogen receptor (Homo sapiens) (UniProt P03372); test: qHTS assay to identify small molecule agonists of the estrogen receptor alpha (ER-alpha) signaling pathway in the presence of an antagonist (AID 1259383); note: nearly all actives have a fitted effect of over 15% in size; note: potency is the fitted concentration of half-maximal effect
How it was run: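 Stably transfected VM7Luc4E2 reporter cells, kept 5 days in charcoal-stripped serum, received ICI-182,780 at 10.0nM final before compound addition. Following 22hr incubation at 37C and 5% CO2, luciferase signal was read by luminescence.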

[7] = qHTS assay to identify small molecule agonists or antagonists of the thyroid stimulating hormone receptor (TSHR) signaling pathway - wild type cell line counter screen (AID 1259384)
How it was run: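 Wild-type Hek293 cells, 800/well, 18 h at 37C, then compound with Ro20-1724 for 30 min RT. cAMP by HTRF (cAMP-d2/anti-cAMP cryptate), 1 h RT, fluorescence read. 15 concentrations, triplicates.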

[8] = target: Thyrotropin receptor (Homo sapiens) (UniProt P16473); test: qHTS assay to identify small molecule antagonists of the thyroid stimulating hormone receptor (TSHR) signaling pathway (AID 1259385); note: nearly all actives have a fitted effect of over 20% in size; note: potency is the fitted concentration of half-maximal effect
How it was run: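 TSHR-HEK293 cells (800/well) plated 18 h, then compounds with Ro20-1724 and TSH at 1.5 ng/mL final, 30 min at room temperature. cAMP quantified by HTRF (cAMP-d2/anti-cAMP-cryptate, 1 h); 15 concentrations in triplicate.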

[9] = target: Estrogen receptor beta (Homo sapiens) (UniProt Q92731); test: qHTS assay to identify small molecule antagonists of the estrogen receptor beta (ER-beta) signaling pathway (AID 1259378; active = well fitted inhibition curve with a large enough effect in the signal ratio in the repeat runs, not every such curve was filed as active; the % refers to the signal ratio; note: potency is the fitted concentration of half-maximal effect)
How it was run: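 ER-beta-UAS-bla HEK293T cells in 2% charcoal-stripped FBS medium treated with compound plus 1nM final 17-beta-estradiol for 16 hr at 37C. Beta-lactamase reporter read by FRET substrate fluorescence after 2 hours at room temperature.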

Sequence of Estrogen receptor (Homo sapiens) (P03372 whole entry, looked up): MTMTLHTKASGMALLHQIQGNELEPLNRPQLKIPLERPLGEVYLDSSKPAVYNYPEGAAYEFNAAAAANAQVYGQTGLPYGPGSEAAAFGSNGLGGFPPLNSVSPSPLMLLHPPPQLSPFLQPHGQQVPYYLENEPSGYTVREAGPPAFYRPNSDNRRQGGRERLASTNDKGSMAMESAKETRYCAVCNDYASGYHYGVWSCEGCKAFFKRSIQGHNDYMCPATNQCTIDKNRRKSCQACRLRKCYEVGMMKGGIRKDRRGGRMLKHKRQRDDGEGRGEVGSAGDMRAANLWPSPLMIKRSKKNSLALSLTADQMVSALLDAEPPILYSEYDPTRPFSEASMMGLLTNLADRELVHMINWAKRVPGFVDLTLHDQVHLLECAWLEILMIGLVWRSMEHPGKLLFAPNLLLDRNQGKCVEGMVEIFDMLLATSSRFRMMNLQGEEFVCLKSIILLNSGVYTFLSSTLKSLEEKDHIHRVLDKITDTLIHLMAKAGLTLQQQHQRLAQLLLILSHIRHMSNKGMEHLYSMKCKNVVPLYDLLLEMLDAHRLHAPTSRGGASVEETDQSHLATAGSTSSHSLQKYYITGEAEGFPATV
Sequence of Estrogen receptor beta (Homo sapiens) (Q92731 whole entry, looked up): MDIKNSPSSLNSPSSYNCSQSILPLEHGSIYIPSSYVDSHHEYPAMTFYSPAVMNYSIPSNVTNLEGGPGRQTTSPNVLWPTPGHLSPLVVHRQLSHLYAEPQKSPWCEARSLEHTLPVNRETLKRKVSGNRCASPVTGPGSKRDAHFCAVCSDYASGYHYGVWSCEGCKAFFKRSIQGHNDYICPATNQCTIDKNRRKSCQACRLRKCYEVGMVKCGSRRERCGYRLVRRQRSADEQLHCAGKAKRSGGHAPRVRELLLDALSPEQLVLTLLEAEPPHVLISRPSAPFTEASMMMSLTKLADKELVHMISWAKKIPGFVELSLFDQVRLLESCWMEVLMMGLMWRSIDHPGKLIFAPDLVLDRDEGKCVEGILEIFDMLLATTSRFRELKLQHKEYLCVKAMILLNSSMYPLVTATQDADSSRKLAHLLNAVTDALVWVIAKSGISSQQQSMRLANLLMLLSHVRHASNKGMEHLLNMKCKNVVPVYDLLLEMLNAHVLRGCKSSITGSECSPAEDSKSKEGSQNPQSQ
Sequence of Androgen receptor (Homo sapiens) (P10275 whole entry, looked up): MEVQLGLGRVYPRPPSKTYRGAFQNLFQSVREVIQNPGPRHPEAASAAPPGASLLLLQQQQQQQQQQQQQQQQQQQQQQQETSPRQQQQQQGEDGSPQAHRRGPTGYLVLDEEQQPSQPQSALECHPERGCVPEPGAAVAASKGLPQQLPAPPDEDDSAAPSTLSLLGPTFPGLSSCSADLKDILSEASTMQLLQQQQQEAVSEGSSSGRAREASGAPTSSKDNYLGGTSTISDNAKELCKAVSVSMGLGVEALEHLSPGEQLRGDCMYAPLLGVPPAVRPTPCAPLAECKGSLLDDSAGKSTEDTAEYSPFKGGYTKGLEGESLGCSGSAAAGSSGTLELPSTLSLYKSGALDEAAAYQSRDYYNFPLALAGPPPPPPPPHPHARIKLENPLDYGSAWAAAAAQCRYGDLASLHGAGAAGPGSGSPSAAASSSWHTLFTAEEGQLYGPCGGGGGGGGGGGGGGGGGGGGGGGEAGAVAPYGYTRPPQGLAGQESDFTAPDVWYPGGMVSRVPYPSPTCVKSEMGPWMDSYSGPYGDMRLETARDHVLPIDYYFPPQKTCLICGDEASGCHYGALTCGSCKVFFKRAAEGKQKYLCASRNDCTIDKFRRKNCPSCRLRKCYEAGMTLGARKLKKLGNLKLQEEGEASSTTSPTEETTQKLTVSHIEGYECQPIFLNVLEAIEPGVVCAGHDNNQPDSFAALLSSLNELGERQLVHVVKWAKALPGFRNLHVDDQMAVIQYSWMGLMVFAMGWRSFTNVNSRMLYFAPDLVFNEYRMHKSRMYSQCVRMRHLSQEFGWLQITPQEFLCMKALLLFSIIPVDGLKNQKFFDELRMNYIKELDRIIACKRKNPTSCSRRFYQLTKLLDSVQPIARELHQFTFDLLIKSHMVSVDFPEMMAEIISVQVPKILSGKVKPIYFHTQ
Sequence of Thyrotropin receptor (Homo sapiens) (P16473 whole entry, looked up): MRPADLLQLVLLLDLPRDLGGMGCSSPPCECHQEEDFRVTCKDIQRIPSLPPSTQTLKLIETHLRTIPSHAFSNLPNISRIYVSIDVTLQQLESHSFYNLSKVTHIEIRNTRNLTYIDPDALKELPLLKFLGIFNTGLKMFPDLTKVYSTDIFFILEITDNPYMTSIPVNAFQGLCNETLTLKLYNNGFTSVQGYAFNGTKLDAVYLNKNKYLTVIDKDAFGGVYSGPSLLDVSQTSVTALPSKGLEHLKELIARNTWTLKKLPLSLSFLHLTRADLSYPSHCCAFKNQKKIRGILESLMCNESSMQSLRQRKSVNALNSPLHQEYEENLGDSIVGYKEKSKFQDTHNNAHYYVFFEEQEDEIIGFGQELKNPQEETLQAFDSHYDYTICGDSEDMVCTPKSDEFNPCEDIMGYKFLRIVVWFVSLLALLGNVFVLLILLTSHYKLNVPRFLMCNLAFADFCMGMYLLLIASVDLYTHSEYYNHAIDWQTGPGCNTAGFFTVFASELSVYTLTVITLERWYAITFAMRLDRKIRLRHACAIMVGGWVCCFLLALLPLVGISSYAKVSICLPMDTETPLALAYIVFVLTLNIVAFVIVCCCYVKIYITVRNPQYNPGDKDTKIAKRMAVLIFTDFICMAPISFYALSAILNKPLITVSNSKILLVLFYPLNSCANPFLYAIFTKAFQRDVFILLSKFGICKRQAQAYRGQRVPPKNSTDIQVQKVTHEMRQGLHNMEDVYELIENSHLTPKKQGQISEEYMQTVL

Row | SMILES | Potency [1] | Potency [2] | Potency [3] | outcome [4] | Potency [5] | Potency [6] | outcome [7] | Potency [8] | Potency [9]
1 | CC(C)=CCNc1ncnc2c1ncn2[C@@H]1O[C@H](CO)[C@@H](O)[C@H]1O | 2.98 µM (active) | inactive | 13.3 µM (active) | inactive | 11.9 µM (active) | inactive | inactive | inactive | 
2 | OC12N=C(c3ccccc3)SC1Cc1cc(Cl)ccc12 (stereo not given) | inactive | inactive |  |  |  | 1.93 µM (active) |  |  | 61.1 µM (active)
3 | COCCOc1cc2cc(C(=O)NC3CCN(C(C)C)CC3)n(CC(=O)Nc3ccc(Cl)cn3)c2cn1 | 15.2 µM (active) | inactive |  |  | inactive |  | inactive |  | inactive
4 | COc1cc(C)ccc1O | inactive | inactive |  |  | inactive | inactive | inactive |  | inactive
5 | CC[N+](CC)(CC)CCOC(=O)C(C1CCCC1)C1CCCC1 | inactive | 33.5 µM (active) | inactive |  | inactive | inactive |  |  | 
6 | CCn1c2ccccc2c2cc([N+](=O)[O-])ccc21 | inactive | inactive |  |  | inactive |  |  |  | inactive
7 | COc1c(C)c2c(c(O)c1C/C=C(\C)CCC(=O)OCCN1CCOCC1)C(=O)OC2 | inactive | inactive | 0.335 µM (active) | inactive |  | inactive | inactive | inactive | 
8 | O=C(/C=C/c1ccccc1)OC/C=C/c1ccccc1 | inactive | inactive | inactive | inactive |  |  | inactive | inactive | inactive
9 | CCN(CC)c1ccc2c(-c3ccc(S(=O)(=O)O)cc3S(=O)(=O)[O-])c3ccc(=[N+](CC)CC)cc-3oc2c1 | inactive | 12.6 µM (active) |  | inactive | inactive |  |  |  | inactive
10 | Nc1nc(N)nc(-c2cc(Cl)ccc2Cl)n1 | inactive | inactive | inactive |  | inactive |  |  |  | 
11 | O=C1CCCCCCCCCCCCCCCO1 | inactive | inactive | inactive |  | inactive | inactive | inactive |  | inactive
12 | CC1=CCC(=C(C)C)CC1 | inactive | inactive | inactive |  | inactive | inactive |  |  | 
13 | CC/C=C\CCCCCO | inactive | inactive | inactive |  |  |  | inactive | inactive | inactive
14 | CCCC1CCC(=O)CC1 | inactive | inactive | inactive |  | inactive | inactive |  |  | inactive
15 | NC(=O)c1cccc([N+](=O)[O-])c1 | inactive | inactive | inactive | inactive |  | inactive | inactive | inactive | inactive
16 | Cc1ccc(C)cc1 | inactive | inactive | inactive | inactive | inactive | inactive |  |  | 

Row | SMILES | Potency [1] | Potency [2] | Potency [3] | outcome [4] | Potency [5] | Potency [6] | outcome [7] | Potency [8] | Potency [9]
17 | O=C(O)Cc1ccccc1Nc1c(Cl)cccc1Cl | inactive | inactive | 13.7 µM (active) | inactive |  | inactive | inactive | inactive | inactive
18 | CN1CCC[C@@H]1CCO[C@](C)(c1ccccc1)c1ccc(Cl)cc1 | 26.6 µM (active) | 29.8 µM (active) |  |  |  |  | inactive | 29.8 µM (active) | 18.8 µM (active)
19 | Oc1ccccc1O | 874 nM (active) and inactive | inactive | inactive |  | inactive |  | inactive | inactive | inactive
20 | O=C(O)Cc1ccc2c(c1)C(=O)c1ccccc1CO2 | inactive | inactive | inactive |  | inactive | inactive | inactive | inactive | inactive
21 | C=Cc1cccc(C)c1 | inactive | inactive | inactive |  | inactive |  | inactive | inactive | inactive
22 | OC1CCC(C2CCCCC2)CC1 (stereo not given) | inactive | inactive | inactive |  | inactive | inactive | inactive | inactive | inactive
23 | OC/C=C/CO | inactive | inactive | inactive |  | inactive |  | inactive | inactive | inactive
24 | CCc1cccc(CC)c1NC(=O)CN(CC(=O)O)CC(=O)O | inactive | inactive | inactive |  | inactive | inactive | inactive |  | inactive
25 | Cc1ccc(-c2ccccc2)cc1 | inactive | inactive | inactive |  | inactive |  | inactive |  | inactive
26 | O=C1c2ccccc2C(=O)N1SC1CCCCC1 | 15.3 µM (active) | inactive | 54.5 µM (active) |  |  | inactive | inactive | inactive | inactive
27 | CC[C@H](C)COC(=O)/C=C/c1ccc(N=Cc2ccc(OC)cc2)cc1 | inactive |  |  |  |  | inactive | inactive |  | 54.4 µM (active)
28 | CCC(CC)(CC(=O)Nc1cccc(/C=C/c2nc(C3CCC3)cs2)c1)C(=O)O | inactive | inactive | 7.5 µM (active) |  |  |  |  |  | 
29 | c1ccsc1 | inactive | inactive | inactive | inactive | inactive | inactive | inactive |  | 
30 | Sc1nc2ccccc2s1 | 54.5 µM (active) | inactive |  |  | inactive |  |  | inactive | inactive
31 | Cc1c(N)cccc1C(F)(F)F | inactive | inactive | inactive | inactive | inactive |  | inactive | inactive | 
32 | Cc1nc(-c2ccc(Cl)cc2)oc1COC(C)(C)C(=O)O | inactive | inactive |  |  | inactive |  | inactive | inactive | inactive
